Records with an inconclusive call do not appear. Values without a mark were called inactive. Active and inactive are the calls of the source. The call rests on the fitted dose curve; in most records, active means well fitted inhibition curve with a large enough effect; inconclusive means small, poorly fitted or top-dose-only effect, or effect the other way; inactive means flat fitted curve, though single readings scatter.
Assay: Quantitative high throughput screen for delayed death inhibitors of the malarial parasite plastid, 48 hour incubation (AID 488752); further: nearly all actives have a fitted effect of over 65% in size
Conditions: Plasmodium falciparum growth; series mostly up to 28.7 µM; activity change, negative = inhibition: at the top concentration
Source text: NIH Molecular Libraries Probe Production Network [MLPCN]
NIH Chemical Genomics Center [NCGC]
Assay Provider: David Fidock and Eric Ekland, Columbia University
The goal of this screen is to discover new antimalarial compounds that act by inhibiting the development of the apicoplast in the malarial parasite Plasmodium falciparum. The biochemical processes that make this organelle essential for erythrocytic stage parasites are not well understood. However, antibiotics, such as azithromycin and tetracycline, which target the apicoplast translational machinery, have a potent antimalarial effect.
We have developed a cell-based assay that measures parasite growth based on the expression of an integrated copy of a firefly luciferase reporter. To detect small molecules that cause this 'delayed death' phenotype, erythrocytes infected with the luciferase-expressing parasites were incubated with compounds for either one or two generations, corresponding to 48 and 96 hours, respectively. Compounds that inhibit parasite growth in the second generation, but not the first, should be enriched in antimalarials that target the apicoplast. Growth inhibition is detected by a decrease in luciferase activity
Four microliters of culture medium (RPMI 1640 with 0.5% w/v Albumax (GIBCO), 24 mM sodium bicarbonate and 10 ug/mL gentamycin) were dispensed by a Multi-drop Combi into white solid 1536-well plates (Grenier) and 23 nL compound was added by a pin tool. Four microliters of infected erythrocytes (2% hematocrit, 0.1% parasitemia final concentration) in culture medium were dispensed and the plates incubated for 48 hours at 37 C in 5% CO2. Two microliters of luciferase detection reagent was added and luminescence was detected by a ViewLux (PerkinElmer) reader
With `CC12CCC3C(CCC4=C(O)C(=O)CCC43C)C1CCC2=O` (stereo not drawn) the “activity change, negative = inhibition” value was -10.2%. For `C[C@@H]1O[C@@H](O[C@H]2C[C@@H](O)[C@]3(CO)[C@H]4[C@H](O)C[C@]5(C)[C@@H]([C@@H]6COC(=O)C6)CC[C@]5(O)[C@@H]4CC[C@]3(O)C2)[C@H](O)[C@H](O)[C@H]1O`, the “activity change, negative = inhibition” value was 1.68%. For `CCCN1CCC[C@@H]2Cc3n[nH]cc3C[C@H]21`, the “activity change, negative = inhibition” value was -6.23%. With `CCCN1CCCC(c2cccc(O)c2)C1` (stereo not drawn) the “activity change, negative = inhibition” value was 10.8%. For `CC(C)[C@@]1(NC(=O)[C@@H]2C[C@@H]3c4cccc5[nH]cc(c45)C[C@H]3N(C)C2)O[C@@]2(O)C3CCCN3C(=O)[C@H](Cc3ccccc3)N2C1=O` (stereo partly drawn), the Potency was 1.65 µM (active). For `C#CCN(C)C(C)Cc1ccccc1` (stereo not drawn), the “activity change, negative = inhibition” value was 16.1%. In the case of `CCNC(=O)[C@H]1O[C@@H](n2cnc3c(N)ncnc32)[C@H](O)[C@H]1O`, the “activity change, negative = inhibition” value is reported as -0.843%. For `C[C@H]1OC[C@@H](C[N+](C)(C)C)O1`, the “activity change, negative = inhibition” value was -4.38%. With `CCc1c(C(=O)OC)ncc2[nH]c3cc(OC)c(OC)cc3c12` the “activity change, negative = inhibition” value was 0.586%. In the case of `COc1cc(C[C@@H](C)N)c(OC)cc1I`, the “activity change, negative = inhibition” value is reported as -10%. In the case of `C[N+]1(C)C2CC(OC(=O)C(CO)c3ccccc3)CC1C1OC12` (stereo not drawn), the “activity change, negative = inhibition” value is reported as -0.696%. In the case of `O=C(O)C1C2CCC(O2)C1C(=O)O` (stereo not drawn), the “activity change, negative = inhibition” value is reported as 11.9%. With `CCCN(CCC)C(=O)Cc1c(-c2ccc(Cl)cc2)nc2c(Cl)cc(Cl)cn12` the “activity change, negative = inhibition” value was -0.656%. In the case of `COc1ccc2c3c1O[C@H]1C(=O)CC[C@@]4(O)C(C2)N(CC2CC2)CCC314` (stereo partly drawn), the “activity change, negative = inhibition” value is reported as 2.02%. With `CC(C)(O)C1C2OC(=O)C1[C@]1(O)C[C@H]3O[C@]34C(=O)O[C@H]2[C@]14C` (stereo partly drawn) (tested in a mixture with another compound) the “activity change, negative = inhibition” value was 9.4%. For `C=CCN1CCc2cccc3c2C1Cc1ccc(O)c(O)c1-3` (stereo not drawn), the Potency was 10.4 µM (active). In the case of `C[C@]12CC[C@H]3[C@@H](CCC4C[C@H](O)CC[C@@]43C)[C@@H]1CC[C@@H]2O` (stereo partly drawn), the “activity change, negative = inhibition” value is reported as 2.68%. In the case of `CCCN(CCC)[C@@H]1CCc2c(F)ccc(O)c2C1`, the Potency is reported as 2.62 µM (active). With `Nc1ncnc2c1ncn2[C@@H]1O[C@H](COP(=O)(O)CP(=O)(O)OP(=O)(O)O)[C@H](O)[C@H]1O` the “activity change, negative = inhibition” value was -3.05%. With `C[C@]12CC[C@H](O)CC1=CCC1C2CC[C@]2(C)C(=O)CC[C@@H]12` (stereo partly drawn) the “activity change, negative = inhibition” value was -14.8%. In the case of `C[C@]12CC[C@@H](O)CC1CCC1C2CC[C@]2(C)C(=O)CC[C@@H]12` (stereo partly drawn), the “activity change, negative = inhibition” value is reported as -17.2%. In the case of `COC(=O)C(N)CCCN=C(N)N[N+](=O)[O-]` (stereo not drawn), the “activity change, negative = inhibition” value is reported as -3.79%. In the case of `NNCc1cccc(O)c1`, the Potency is reported as 7.38 µM (active). For `CCCCN1C2CCC1CC(OC(c1ccc(F)cc1)c1ccc(F)cc1)C2` (stereo not drawn), the Potency was 7.38 µM (active). In the case of `C[C@]12CC[C@H](OS(=O)(=O)O)CC1=CCC1C2CC[C@]2(C)C(=O)CC[C@@H]12` (stereo partly drawn), the “activity change, negative = inhibition” value is reported as -4.6%. With `C[C@H]1C2Cc3ccc(O)cc3[C@]1(C)CCN2CC1CC1` the “activity change, negative = inhibition” value was -1.84%. For `NCC#Cc1ccccc1`, the “activity change, negative = inhibition” value was -0.151%. For `N#CC(=Cc1ccc(O)c(O)c1)C(N)=S`, the “activity change, negative = inhibition” value was -13%. For `CCCN1CCC[C@@H](c2cccc(C#N)c2)C1`, the “activity change, negative = inhibition” value was -4.3%. With `CCCN1CCc2cccc3c2C1Cc1ccc(O)c(O)c1-3` (stereo not drawn) the Potency was 1.85 µM (active). For `CCCC[N+]1(C)C2CC(OC(=O)C(CO)c3ccccc3)CC1C1OC12` (stereo not drawn), the “activity change, negative = inhibition” value was -3.93%. With `CC1Cc2cc3c(cc2C(c2ccc(N)cc2)=NN1)OCO3` (stereo not drawn) the “activity change, negative = inhibition” value was -26.1%. In the case of `C/C=C(/C)C(=O)O[C@H]1C(C)=C2C([C@@H]1OC(=O)CCCCCCC)[C@@](C)(OC(C)=O)C[C@@H](OC(=O)CCC)[C@@]1(O)[C@H]2OC(=O)[C@@]1(C)O` (stereo partly drawn), the Potency is reported as 2.94 µM (active). In the case of `CN1CCC23CCCC[C@H]2C1Cc1ccc(O)cc13` (stereo partly drawn), the “activity change, negative = inhibition” value is reported as -2.69%. In the case of `CCC(CO)NC(=O)[C@@H]1C=C2c3cccc4[nH]cc(c34)C[C@H]2N(C)C1` (stereo partly drawn), the “activity change, negative = inhibition” value is reported as 13.3%. For `NC(Cn1ccc(=O)[nH]c1=O)C(=O)O` (stereo not drawn), the “activity change, negative = inhibition” value was -6.08%. With `C=CCN1CC[C@@]2(C)c3cc(O)ccc3CC1[C@@H]2C` the “activity change, negative = inhibition” value was 3.61%. With `CCCN1CCc2cc(O)cc3c2C1Cc1ccc(O)c(O)c1-3` (stereo not drawn) the Potency was 8.28 µM (active).
On the % scale 0 is the no-effect control and ±100 the full control effect; potency means the concentration at half of the fitted maximal effect.
